Results reported in PubChem BioAssay (NCI).
This is part of a sample that, as a whole, favours compounds with a hit. Of some 83,000 tested, about 20% had one in any assay.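 Growth was measured after 48 h exposure to one concentration of compound in 96-well plates. Values under 10 count as active.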 Calls of active or inactive are those of the source.

Key:
Test in all cases: NCI-60 one-dose screen, 48 h (100 = growth as untreated, 0 = no growth, -100 = all killed)
Conditions in all cases: 10 µM unless noted
T-47D breast = test system: T-47D breast
BT-549 breast = test system: BT-549 breast
MDA-MB-435 melanoma = test system: MDA-MB-435 melanoma
SW-620 colon = test system: SW-620 colon
MCF7 breast = test system: MCF7 breast
HCT-116 colon = test system: HCT-116 colon
HCC-2998 colon = test system: HCC-2998 colon
KM12 colon = test system: KM12 colon

Measured: growth

Clc1cn2cc(-c3ccc(Cl)c(Cl)c3Cl)nc2s1
inactive: T-47D breast 71.8% | BT-549 breast 129% | MDA-MB-435 melanoma 88.1% | SW-620 colon 111% | MCF7 breast 87.8% | HCT-116 colon 96.9% | HCC-2998 colon 106% | KM12 colon 111%

COC(=O)CNS(=O)(=O)c1ccc2c(c1)Cc1cc(S(=O)(=O)NCC(=O)OC)ccc1-2
inactive: T-47D breast 99.5% | BT-549 breast 100% | MDA-MB-435 melanoma 103% | SW-620 colon 102% | MCF7 breast 95.5% | HCT-116 colon 109% | HCC-2998 colon 111% | KM12 colon 109%

O=C(CCc1nc2sc3c(c2c(=O)[nH]1)CCC3)NCc1cn(-c2ccccc2)nc1-c1ccccc1
inactive: BT-549 breast 95.6% | MDA-MB-435 melanoma 76.1% | SW-620 colon 28.7% | MCF7 breast 34.1% | HCC-2998 colon 87.5% | KM12 colon 85.3%
active: T-47D breast -0.261% | HCT-116 colon -27.1%

COc1cc(C2C=C(C)N=C3SC=NN32)cc(OC)c1OC (stereo unspecified)
inactive: T-47D breast 109% | BT-549 breast 141% | MDA-MB-435 melanoma 104% | SW-620 colon 105% | MCF7 breast 98.9% | HCT-116 colon 111% | HCC-2998 colon 102% | KM12 colon 107%

COc1ccc2c(c1)CCCC21C(=O)Nc2c(Cl)cccc21 (stereo unspecified)
inactive: T-47D breast 87.6% | BT-549 breast 91% | SW-620 colon 42.8% | MCF7 breast 81.8% | HCT-116 colon 49.5% | HCC-2998 colon 88.3% | KM12 colon 61.3%
active: MDA-MB-435 melanoma -11.8%

C=CCOc1c(Br)cc(Br)cc1Br
inactive: T-47D breast 65.1% | BT-549 breast 67.4% | MDA-MB-435 melanoma 27.2% | SW-620 colon 76.1% | MCF7 breast 40.5% | HCT-116 colon 54.5% | HCC-2998 colon 95.1% | KM12 colon 84.8%

CC(=O)c1cc(C(=O)c2ccc3c(c2)Sc2ccccc2N3)c2c(C)cccn12
inactive: T-47D breast 58.1% | BT-549 breast 18.2% | SW-620 colon 28.8% | MCF7 breast 24.5% | HCC-2998 colon 22.8% | KM12 colon 11.8%
active: MDA-MB-435 melanoma -26.9% | HCT-116 colon 6.07%

Cc1ccc(/C=C/C(=N/N=C(N)N)c2ccccc2)cc1
active: MDA-MB-435 melanoma -16.9%
inactive: T-47D breast 40.9% | BT-549 breast 47.7% | SW-620 colon 25.9% | MCF7 breast 11.6% | HCT-116 colon 20.1% | HCC-2998 colon 20.9% | KM12 colon 14.8%

CCCCCCCCCC1=NC(C)(C)CN1C(C)(C)CO
inactive: T-47D breast 153% | BT-549 breast 105% | MDA-MB-435 melanoma 110% | SW-620 colon 93.8% | MCF7 breast 95.3% | HCT-116 colon 69.3% | HCC-2998 colon 84.1% | KM12 colon 97.6%

C=CCn1c(SCC(=O)Nc2ccc(/C(C)=N\O)cc2)nnc1-c1cc(-c2ccccc2)nc2ccccc12
inactive: T-47D breast 15.2% | BT-549 breast 54% | MDA-MB-435 melanoma 56.1% | SW-620 colon 51.9% | MCF7 breast 21% | HCT-116 colon 44% | HCC-2998 colon 62.1% | KM12 colon 44.8%

CCN(CC)CCCCCCCNc1cc(OC)cc2c(C)ccnc12
inactive: T-47D breast 53.6% | BT-549 breast 82.6% | MDA-MB-435 melanoma 98.6% | SW-620 colon 88.6% | MCF7 breast 27.2% | HCT-116 colon 70.9% | HCC-2998 colon 90.9% | KM12 colon 89.9%

CCN(CC)Cc1cc(Nc2nc(NC3CCC(N(C)C)CC3)c3ccccc3n2)ccc1OC (stereo unspecified)
inactive: T-47D breast 53.9% | BT-549 breast 107% | MDA-MB-435 melanoma 39.5% | SW-620 colon 61.4% | MCF7 breast 40.1% | HCT-116 colon 60.5% | HCC-2998 colon 81.3% | KM12 colon 61.1%

CCSc1ccc([C@@H]2[C@@H](O)C(=O)N2c2cc(OC)c(OC)c(OC)c2)cc1
active: BT-549 breast 9.68% | MDA-MB-435 melanoma -32.4% | HCT-116 colon 2.13%
inactive: T-47D breast 76.6% | SW-620 colon 22.3% | MCF7 breast 20.1% | HCC-2998 colon 29.6% | KM12 colon 11.3%

Oc1ccc(Cl)cc1-c1cc(-c2ccccc2Cl)[nH]n1
active: MCF7 breast 9.57%
inactive: T-47D breast 11.1% | BT-549 breast 76.2% | MDA-MB-435 melanoma 48.1% | SW-620 colon 74.7% | HCT-116 colon 55.8% | HCC-2998 colon 31.1% | KM12 colon 19.7%

Nc1nc(N)c2c(n1)NC(c1sc(Cl)nc1Cl)CC(c1ccc3c(c1)OCO3)=N2 (stereo unspecified)
active: MDA-MB-435 melanoma -9.34%
inactive: T-47D breast 39.1% | BT-549 breast 27.2% | SW-620 colon 13.2% | MCF7 breast 26.2% | HCT-116 colon 20.1% | HCC-2998 colon 61.2% | KM12 colon 34.2%

ClCc1cccc(CSc2ncnc3c2ncn3Cc2cccc(CCl)c2)c1
active: T-47D breast -64.7% | BT-549 breast -69.6% | MDA-MB-435 melanoma 9.56% | SW-620 colon -45.6% | HCT-116 colon -79.6% | HCC-2998 colon -71.7%
inactive: MCF7 breast 13.3% | KM12 colon 57.9%

NS(=O)(=O)c1ccc(N2N=C(c3cccs3)CC2c2ccccc2O)cc1 (stereo unspecified)
active: BT-549 breast -15.4% | MDA-MB-435 melanoma -41.1% | MCF7 breast 4.97% | HCT-116 colon 3.06% | HCC-2998 colon -8.11% | KM12 colon -15.8%
inactive: T-47D breast 46.1% | SW-620 colon 19.3%

CC1CN(CCCOC(=O)Nc2ccc(Cl)cc2)CCN1C(C)(C)C (stereo unspecified)
inactive: T-47D breast 90% | BT-549 breast 101% | MDA-MB-435 melanoma 102% | SW-620 colon 110% | MCF7 breast 99% | HCT-116 colon 100% | HCC-2998 colon 101% | KM12 colon 106%

COc1cccc(NC(=O)c2c(-c3ccccc3)c(-c3ccccc3)n[nH]c2=O)c1
inactive: T-47D breast 87.5% | BT-549 breast 102% | MDA-MB-435 melanoma 98% | SW-620 colon 98.7% | MCF7 breast 95.9% | HCT-116 colon 94.9% | HCC-2998 colon 94.4% | KM12 colon 103%

CCOC(CN1CCN(CC(C)C(=O)c2ccccc2)CC1)c1ccccc1 (stereo unspecified)
inactive: T-47D breast 92.8% | BT-549 breast 115% | MDA-MB-435 melanoma 102% | SW-620 colon 106% | MCF7 breast 80.6% | HCT-116 colon 109% | HCC-2998 colon 115% | KM12 colon 104%

COc1ccc(/C(=C\c2cc(OC)c(OC)c(OC)c2)C(=O)N2CCCNCC2)cc1
inactive: T-47D breast 93.1% | BT-549 breast 114% | MDA-MB-435 melanoma 111% | SW-620 colon 108% | MCF7 breast 97.3% | HCT-116 colon 104% | HCC-2998 colon 99.8% | KM12 colon 110%

COc1ccc(-c2nsc3c2NC(=O)CC3c2ccc3c(c2)OCO3)cc1 (stereo unspecified)
inactive: T-47D breast 33.2% | BT-549 breast 53.6% | SW-620 colon 24.9% | MCF7 breast 22.7% | HCT-116 colon 28.6% | HCC-2998 colon 39.4% | KM12 colon 31.2%
active: MDA-MB-435 melanoma -38.5%

Clc1cc(Br)ccc1-c1ccc(CNCC2CCNCC2)o1
inactive: T-47D breast 43.8% | BT-549 breast 77.9% | MDA-MB-435 melanoma 52.9% | SW-620 colon 24.5% | MCF7 breast 39.7% | HCT-116 colon 40.9% | HCC-2998 colon 88.2% | KM12 colon 53.9%

CCOC(=O)C(=CNc1ccccc1Cl)C(=O)OCC
inactive: T-47D breast 95% | BT-549 breast 106% | MDA-MB-435 melanoma 76.9% | SW-620 colon 98.4% | MCF7 breast 93.8% | HCT-116 colon 97.9% | HCC-2998 colon 102% | KM12 colon 105%

CC1=C(C(=O)Nc2ccc(F)cc2)C(c2ccc(Cl)cc2)C2=C(CC(C)(C)CC2=O)N1 (stereo unspecified)
inactive: T-47D breast 82.6% | BT-549 breast 99.9% | MDA-MB-435 melanoma 91.6% | SW-620 colon 94.6% | MCF7 breast 80.1% | HCT-116 colon 86.9% | HCC-2998 colon 99.6% | KM12 colon 92.6%

CC1(C)C2CCC(O)(C(=O)O)C1C2 (stereo unspecified)
inactive: T-47D breast 96.1% | BT-549 breast 104% | MDA-MB-435 melanoma 99.1% | SW-620 colon 115% | MCF7 breast 95.7% | HCT-116 colon 117% | HCC-2998 colon 118% | KM12 colon 118%

C/C(=C\C(=N\N=C(N)N)c1ccc(Cl)cc1)c1ccc(Cl)cc1
active: T-47D breast -79.6% | BT-549 breast -84.1% | MDA-MB-435 melanoma -62.9% | SW-620 colon -72.7% | MCF7 breast -78.4% | HCT-116 colon -85.9% | HCC-2998 colon -87.3% | KM12 colon -88.2%
